Source: the supplement of paper PMC9262897, “Low-cost anti-mycobacterial drug discovery using engineered E. coli” (Nature Communications, 2022)
Where a name gives a salt, the structure may show the parent alone. ± gives the standard deviation of the averaged measurements.

Tests used:
Assay in all cases: growth (OD600 after 10 h); higher = more growth (less inhibition)
[1] = tested on: E. coli TESEC Alr+ wild-type control; details: compound 0.1 mM; raw OD600 reference: median of DMSO wells 0.241, cell-free background 0.041
Protocol: (§1)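 TESEC Mtb Alr E. coli, or the Alr+ wild-type control, in 384-well plates with Prestwick library compounds at 0.1 mM and 1% DMSO, across arabinose induction levels of 1E3 to 1E7 nM. Growth is read as OD600 after 10 h at 37 °C in triplicate biological replicates.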

E. coli TESEC Mtb Alr [2] = details: compound 0.1 mM
Protocol: as §1

E. coli TESEC Mtb Asd = details: compound 0.1 mM
Protocol: (§2)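 TESEC E. coli strains in which the native enzyme is deleted and replaced by arabinose-inducible Mtb Asd, DapB, CysH or TrpD, each grown in its selective medium. Strains were screened against the Prestwick library at 0.1 mM and 1% DMSO in 384-well format at low and high arabinose induction. Growth is read as OD600 after 10 h in triplicate.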

E. coli TESEC Mtb DapB = details: compound 0.1 mM
Protocol: as §2

[3] = tested on: E. coli TESEC Alr+ wild-type control; details: compound 0.1 mM; raw OD600 reference: median of DMSO wells 0.49, cell-free background 0.052
Protocol: (§3)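 TESEC Mtb Alr E. coli (ΔaraC ΔtolC ΔentC Δalr ΔdadX, arabinose-inducible Mtb Alr) or the Alr+ wild-type control strain, grown in defined M9-fructose medium without D-alanine in 96-well plates with Prestwick library compounds at 0.1 mM and 1% DMSO. Low Alr induction is 0.1 µM arabinose and high induction is 10 mM arabinose.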

E. coli TESEC Mtb Alr [4] = details: compound 0.1 mM; remark: listed apart in the source
Protocol: as §3

[5] = arabinose 1000 nM, raw OD600 reference: median of DMSO wells 0.294, cell-free background 0.041
[6] = arabinose 10000 nM, raw OD600 reference: median of DMSO wells 0.264, cell-free background 0.041
[7] = arabinose 100000 nM, raw OD600 reference: median of DMSO wells 0.201, cell-free background 0.041
[8] = arabinose 1000000 nM, raw OD600 reference: median of DMSO wells 0.193, cell-free background 0.041
[9] = arabinose 10000000 nM, raw OD600 reference: median of DMSO wells 0.146, cell-free background 0.041
[10] = arabinose induction (level): High, raw OD600 reference: median of DMSO wells 0.331, cell-free background 0.041
[11] = arabinose induction (level): Low, raw OD600 reference: median of DMSO wells 0.417, cell-free background 0.041
[12] = arabinose induction (level): High, raw OD600 reference: median of DMSO wells […], cell-free background 0.041
[13] = arabinose induction (level): Low, raw OD600 reference: median of DMSO wells 0.227, cell-free background 0.041
[14] = arabinose 100 nM, raw OD600 reference: median of DMSO wells 0.413, cell-free background 0.052
[15] = arabinose 10000000 nM, raw OD600 reference: median of DMSO wells […], cell-free background 0.052

Row | SMILES | growth [1] | growth (E. coli TESEC Mtb Alr [2]; [5]) | growth (E. coli TESEC Mtb Alr [2]; [6]) | growth (E. coli TESEC Mtb Alr [2]; [7]) | growth (E. coli TESEC Mtb Alr [2]; [8]) | growth (E. coli TESEC Mtb Alr [2]; [9]) | growth (E. coli TESEC Mtb Asd; [10]) | growth (E. coli TESEC Mtb Asd; [11]) | growth (E. coli TESEC Mtb DapB; [12]) | growth (E. coli TESEC Mtb DapB; [13]) | growth [3] | growth (E. coli TESEC Mtb Alr [4]; [14]) | growth (E. coli TESEC Mtb Alr [4]; [15])
1 | CN1C(C(=O)Nc2ccccn2)=C(O)c2ccccc2S1(=O)=O [Piroxicam] | 0.195 ± 0.0024 | 0.229 ± 0.0073 | 0.253 ± 0.0061 | 0.18 ± 0.013 | 0.127 ± 0.0038 | 0.155 ± 0.003 | 0.321 ± 0.013 | 0.282 ± 0.042 | 0.181 ± 0.015 | 0.227 ± 0.068 | 0.4032 ± 0.0031 | 0.362 ± 0.1 | 0.259 ± 0.016
2 | CCOC(=O)[C@@](C)(N)Cc1ccc(O)c(O)c1 [Methyldopate hydrochloride] | 0.106 ± 0.0036 | 0.159 ± 0.008 | 0.185 ± 0.011 | 0.116 ± 0.0072 | 0.0901 ± 0.0019 | 0.116 ± 0.0018 | 0.163 ± 0.024 | 0.276 ± 0.13 | 0.155 ± 0.01 | 0.152 ± 0.016 | 0.469 ± 0.013 | 0.405 ± 0.021 | 0.339 ± 0.022
3 | OC(c1cc(C(F)(F)F)nc2c(C(F)(F)F)cccc12)C1CCCCN1 (stereo not drawn) [Mefloquine hydrochloride] | 0.0408 ± 0.00093 | 0.0401 ± 0.0013 | 0.0392 ± 0.0005 | 0.0403 ± 0.00056 | 0.0392 ± 0.00017 | 0.0398 ± 0.00036 | 0.0511 ± 0.0036 | 0.055 ± 0.0046 | 0.0464 ± 0.00035 | 0.0483 ± 0.0032 | 0.04863 ± 0.00045 | 0.199 ± 0.23 | 0.0512 ± 0.00055
4 | C[C@]12C=CC(=O)C=C1CC[C@H]1[C@@H]3C[C@@H](O)[C@](O)(C(=O)CO)[C@@]3(C)C[C@H](O)[C@@]12F [Triamcinolone] | 0.222 ± 0.0077 | 0.256 ± 0.033 | 0.266 ± 0.0064 | 0.157 ± 0.014 | 0.142 ± 0.0088 | 0.127 ± 0.0023 | 0.222 ± 0.011 | 0.452 ± 0.014 | 0.191 ± 0.014 | 0.229 ± 0.022 | 0.451 ± 0.037 | 0.4315 ± 0.0037 | 0.306 ± 0.03
5 | CC1(C)OC(=O)NC1=O [Dimethadione] | 0.243 ± 0.0066 | 0.295 ± 0.016 | 0.2697 ± 0.0012 | 0.191 ± 0.017 | 0.184 ± 0.0086 | 0.139 ± 0.0053 | 0.292 ± 0.005 | 0.414 ± 0.022 | 0.182 ± 0.0086 | 0.199 ± 0.05 | 0.526 ± 0.075 | 0.406 ± 0.017 | 0.347 ± 0.011
6 | Cc1ccc(S(=O)(=O)NC(=O)NN2CC3CCCC3C2)cc1 (stereo not drawn) [Gliclazide] | 0.244 ± 0.012 | 0.309 ± 0.0099 | 0.271 ± 0.0064 | 0.222 ± 0.017 | 0.192 ± 0.0036 | 0.177 ± 0.0042 | 0.298 ± 0.032 | 0.364 ± 0.071 | 0.212 ± 0.011 | 0.28 ± 0.042 | 0.518 ± 0.074 | 0.404 ± 0.02 | 0.372 ± 0.0073
7 | COc1ccccc1OCC(O)COC(N)=O (stereo not drawn) [Methocarbamol] | 0.2535 ± 0.00091 | 0.282 ± 0.0088 | 0.275 ± 0.012 | 0.218 ± 0.018 | 0.187 ± 0.0043 | 0.141 ± 0.006 | 0.292 ± 0.018 | 0.397 ± 0.058 | 0.178 ± 0.012 | 0.183 ± 0.018 | 0.509 ± 0.11 | 0.412 ± 0.0098 | 0.347 ± 0.0072
8 | CC[C@H]1OC(=O)[C@H](C)[C@@H](O[C@H]2C[C@@](C)(OC)[C@@H](O)[C@H](C)O2)[C@H](C)[C@@H](O[C@@H]2O[C@H](C)C[C@H](N(C)C)[C@H]2O)[C@](C)(O)C[C@@H](C)C(=O)[C@H](C)[C@@H](O)[C@]1(C)O [Erythromycin] | 0.04107 ± 0.00038 | 0.0413 ± 0.0016 | 0.03973 ± 5.8e-05 | 0.0421 ± 0.0013 | 0.0401 ± 0.0001 | 0.0414 ± 0.00076 | 0.0563 ± 0.0023 | 0.0536 ± 0.0019 | 0.04857 ± 0.00045 | 0.052 ± 0.0057 | 0.0538 ± 0.0043 | 0.0567 ± 0.0002 | 0.05153 ± 0.00031
9 | Cc1cc(-c2ccccc2)nnc1NCCN1CCOCC1 [Minaprine dihydrochloride] | 0.227 ± 0.0047 | 0.288 ± 0.011 | 0.25 ± 0.0072 | 0.182 ± 0.012 | 0.155 ± 0.004 | 0.156 ± 0.0078 | 0.212 ± 0.028 | 0.342 ± 0.074 | 0.185 ± 0.0026 | 0.225 ± 0.045 | 0.498 ± 0.045 | 0.409 ± 0.0057 | 0.318 ± 0.029
10 | Cc1ccc(NC(=O)c2ccc(CN3CCN(C)CC3)cc2)cc1Nc1nccc(-c2cccnc2)n1 [Imatinib] | 0.171 ± 0.0085 | 0.23 ± 0.0032 | 0.241 ± 0.00089 | 0.141 ± 0.009 | 0.119 ± 0.0081 | 0.161 ± 0.0024 | 0.185 ± 0.02 | 0.334 ± 0.063 | 0.185 ± 0.011 | 0.217 ± 0.02 | 0.455 ± 0.046 | 0.4192 ± 0.0028 | 0.241 ± 0.018
11 | Cc1c(OCC(F)(F)F)ccnc1C[S+]([O-])c1nc2ccccc2[nH]1 (stereo not drawn) [Lansoprazole] | 0.131 ± 0.0017 | 0.164 ± 0.0045 | 0.242 ± 0.01 | 0.132 ± 0.0025 | 0.094 ± 0.0041 | 0.14 ± 0.0041 | 0.236 ± 0.024 | 0.191 ± 0.0085 | 0.175 ± 0.0097 | 0.203 ± 0.02 | 0.377 ± 0.011 | 0.363 ± 0.035 | 0.163 ± 0.025
12 | CC(N/C(=N\C#N)Nc1ccncc1)C(C)(C)C (stereo not drawn) [Pinacidil] | 0.223 ± 0.015 | 0.274 ± 0.011 | 0.257 ± 0.0097 | 0.219 ± 0.0078 | 0.137 ± 0.0036 | 0.138 ± 0.0067 | 0.369 ± 0.037 | 0.412 ± 0.03 | 0.19 ± 0.012 | 0.232 ± 0.022 | 0.446 ± 0.031 | 0.405 ± 0.012 | 0.359 ± 0.036
13 | CC(C)NNC(=O)c1ccncc1 [Iproniazide phosphate] | 0.253 ± 0.0043 | 0.276 ± 0.0095 | 0.27 ± 0.0057 | 0.219 ± 0.033 | 0.188 ± 0.007 | 0.153 ± 0.0052 | 0.359 ± 0.057 | 0.43 ± 0.014 | 0.199 ± 0.02 | 0.223 ± 0.034 | 0.496 ± 0.095 | 0.417 ± 0.007 | 0.374 ± 0.011
14 | CN(C)CCC=C1c2ccccc2C=Cc2ccccc21 [Cyclobenzaprine hydrochloride] | 0.1703 ± 0.0014 | 0.204 ± 0.016 | 0.247 ± 0.011 | 0.172 ± 0.011 | 0.0898 ± 0.0029 | 0.125 ± 0.0031 | 0.161 ± 0.0091 | 0.262 ± 0.022 | 0.175 ± 0.011 | 0.203 ± 0.027 | 0.5608 ± 0.002 | 0.401 ± 0.0064 | 0.231 ± 0.018
15 | COc1nc(C)nc(Cl)c1NC1=NCCN1 [Moxonidine] | 0.241 ± 0.011 | 0.298 ± 0.014 | 0.262 ± 0.0065 | 0.18 ± 0.013 | 0.187 ± 0.0025 | 0.133 ± 0.0069 | 0.248 ± 0.033 | 0.434 ± 0.025 | 0.209 ± 0.016 | 0.254 ± 0.017 | 0.567 ± 0.019 | 0.411 ± 0.015 | 0.342 ± 0.02
16 | O=C(O)Cc1sc(-c2ccccc2)nc1-c1ccc(Cl)cc1 [Fentiazac] | 0.168 ± 0.0065 | 0.17 ± 0.0076 | 0.137 ± 0.0036 | 0.165 ± 0.0017 | 0.152 ± 0.0063 | 0.158 ± 0.0089 | 0.189 ± 0.0056 | 0.187 ± 0.018 | 0.206 ± 0.012 | 0.223 ± 0.029 | 0.286 ± 0.012 | 0.141 ± 0.064 | 0.14 ± 0.033
